According to PubChem BioAssay (NCATS):
Results filed as inconclusive are left out. Active and inactive are the calls of the source. Unless noted, calls follow the shape of the dose curve; as a rule, active = well fitted inhibition curve with a large enough effect; inconclusive = small, poorly fitted or top-dose-only effect; inactive = no such curve, though single readings can be large or run the other way.

target: Papain (Carica papaya) (UniProt P00784); experiment: Primary qHTS assay for inhibitors of the protease papain (AID 1645873); conditions: papain Z-FR-AMC cleavage, AMC fluorescence; series mostly up to 49.8 µM; activity change, negative = inhibition: at the top concentration;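 also: papain turnover of Z-FR-AMC read as the AMC fluorescence gain over 10 min; % is scaled to controls: 0 for no effect and ±100 for the full control effect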
Sequence (P00784 whole entry, looked up): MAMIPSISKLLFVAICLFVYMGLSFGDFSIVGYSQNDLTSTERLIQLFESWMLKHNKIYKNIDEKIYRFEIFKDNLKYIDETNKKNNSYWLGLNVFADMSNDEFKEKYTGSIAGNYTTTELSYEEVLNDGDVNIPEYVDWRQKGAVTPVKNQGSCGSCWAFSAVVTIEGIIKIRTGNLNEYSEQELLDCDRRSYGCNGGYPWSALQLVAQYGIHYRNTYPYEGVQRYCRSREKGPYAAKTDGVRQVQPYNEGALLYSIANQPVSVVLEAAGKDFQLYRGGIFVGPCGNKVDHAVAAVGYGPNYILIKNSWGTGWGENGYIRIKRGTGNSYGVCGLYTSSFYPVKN

Compound	activity change, negative = inhibition
NC(=O)COc1c(F)cc(SCCNS(=O)(=O)c2ccccc2)cc1F	25.5% (inactive)
NNC(N)=O	2.25% (inactive)
CC(C)(C)OC(=O)NC1[C@H]2CNC[C@@H]12 (some centres undefined)	-14.1% (inactive)
NCCc1ccc(S(=O)(=O)F)cc1	-3.51% (inactive)
C#CCN[C@H](C)Cc1ccccc1	39.5% (inactive)
CN1CCc2cccc(Cl)c2CC1	13.4% (inactive)
O=C1/C(=C/c2ccccc2)C[C@@]2(O)[C@H]3Cc4ccc(O)c5c4[C@@]2(CCN3CC2CC2)[C@H]1O5	-4.23% (inactive)
O=C(NC1CN2CCC1CC2)c1cc2ccoc2cn1 (centres undefined)	-0.27% (inactive)
CC(N)Cc1c[nH]c2ccc(O)cc12 (centres undefined)	7.11% (inactive)
O=[N+]([O-])c1ccc2nc(N3CCNCC3)ccc2c1	-13.1% (inactive)
CN1CCc2cc(O)cc3c2[C@H]1Cc1ccc(O)c(O)c1-3	-6.93% (inactive)
Nc1cc2c(ncn2CCOCP(=O)(O)O)c(=O)[nH]1	2.61% (inactive)
N#CCCN	26.5% (inactive)
C=CCN1C[C@@H](C)N([C@H](c2ccc(C(=O)N(CC)CC)cc2)c2cccc(OC)c2)C[C@@H]1C	2.25% (inactive)
CCCN(CCC)CCc1ccc(O)c(O)c1	-0.27% (inactive)
CCCC[N+]1(C)C2CC(OC(=O)[C@H](CO)c3ccccc3)CC1C1OC12 (some centres undefined)	2.07% (inactive)
c1ccc2cc(CC3=NCCN3)ccc2c1	-2.61% (inactive)
O=[N+]([O-])/C=C/c1ccc2c(c1)OCO2	-15.6% (inactive)
C[N+]1(C)C2CCC1CC(OC(=O)c1c[nH]c3ccccc13)C2 (centres undefined)	32.4% (inactive)
C[C@H]1C2Cc3ccc(O)cc3[C@@]1(C)CCN2CC1CC1	-22.6% (inactive)
CC(N)Cc1c[nH]c2ccc(OCc3cccs3)cc12 (centres undefined)	0.63% (inactive)
C[N+]1(C)CCc2cc3c(cc2[C@H]1[C@@H]1OC(=O)c2c1ccc1c2OCO1)OCO3	7.47% (inactive)
[Cl-].[Cl][Pt].[NH2-].[NH2-].c1ccncc1	15.8% (inactive)

target: Catechol O-methyltransferase (Homo sapiens) (UniProt P21964); experiment: Confirmatory Screen for Target Class Profiling of Small Molecule Inhibitors of Methyltransferases (AID 1745852; calls by dose curve; as to activity change, negative = inhibition: % is scaled to controls: 0 for no effect and ±100 for the full control effect); conditions: MTase-Glo luminescence, SAH detection, recombinant enzyme; measured here: COMT max response; stronger effect = lower value
Sequence (P21964 whole entry, looked up): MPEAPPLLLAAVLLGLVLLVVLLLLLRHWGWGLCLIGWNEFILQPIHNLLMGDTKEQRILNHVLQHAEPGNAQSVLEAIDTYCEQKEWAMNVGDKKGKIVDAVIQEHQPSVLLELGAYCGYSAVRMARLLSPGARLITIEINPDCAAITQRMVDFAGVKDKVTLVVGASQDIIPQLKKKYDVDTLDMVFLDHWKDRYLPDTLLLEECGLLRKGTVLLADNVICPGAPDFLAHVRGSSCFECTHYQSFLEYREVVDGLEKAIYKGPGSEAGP

Compound	activity
CN1CCc2cc(O)cc3c2[C@H]1Cc1ccc(O)c(O)c1-3	-101%
CCCN(CCC)CCc1ccc(O)c(O)c1	153%
c1ccc2cc(CC3=NCCN3)ccc2c1	5%

target: Guanidinoacetate N-methyltransferase (Homo sapiens) (UniProt Q14353); experiment: as above; conditions: MTase-Glo luminescence, SAH detection, recombinant enzyme; activity change, negative = inhibition: at 57.3 µM (top of the series) unless noted

Compound	activity change, negative = inhibition
CN1CCc2cc(O)cc3c2[C@H]1Cc1ccc(O)c(O)c1-3	-1.59%
CCCN(CCC)CCc1ccc(O)c(O)c1	6.88%
c1ccc2cc(CC3=NCCN3)ccc2c1	3.5%
